High-throughput results: PubChem BioAssay, The Scripps Research Institute Molecular Screening Center
SRC1 TRFRET art = counter-screen for PPARgamma SRC-1 recruitment agonists: TR-FRET artefact; 99,000 tested, 0.34% active; TR-FRET ratio at 8 µM; TR-FRET detection artefact counter-screen, emission ratio; hits give high values; AID 1051; in the data active = TR-FRET ratio above about 2300
SRC2 TRFRET art = TR-FRET artefact, counter-screen to PPARgamma/SRC-2 agonist assay; TR-FRET ratio at 8 µM; 200,000 tested, 0.4% active; hits give high values
PPARg SRC-1 ag = promotes SRC-1 coactivator recruitment by human PPARgamma. 200,000 tested, 0.41% active. P37231. AID 631. PPARgamma-SRC-1 coactivator recruitment biochemical assay. activation, % at 8 µM; in the data active = activation above about 19%;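 note: 0% = DMSO and 100% = reference agonist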
Target sequence (P37231 whole entry, looked up): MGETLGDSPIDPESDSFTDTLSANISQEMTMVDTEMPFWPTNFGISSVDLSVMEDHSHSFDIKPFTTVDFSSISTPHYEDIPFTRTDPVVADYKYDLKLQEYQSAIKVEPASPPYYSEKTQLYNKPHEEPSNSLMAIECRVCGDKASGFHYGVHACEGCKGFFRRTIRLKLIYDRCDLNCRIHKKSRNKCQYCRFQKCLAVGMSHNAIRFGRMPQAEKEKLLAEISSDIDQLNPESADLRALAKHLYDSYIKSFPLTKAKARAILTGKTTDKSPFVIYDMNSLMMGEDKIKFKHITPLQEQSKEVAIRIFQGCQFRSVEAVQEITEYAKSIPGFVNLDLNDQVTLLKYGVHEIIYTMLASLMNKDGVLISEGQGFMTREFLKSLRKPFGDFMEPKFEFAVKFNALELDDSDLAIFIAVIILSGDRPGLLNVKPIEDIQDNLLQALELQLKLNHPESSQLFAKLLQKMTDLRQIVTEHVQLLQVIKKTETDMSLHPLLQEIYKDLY
PPARg SRC-2 ag = agonists of SRC-2 recruitment by human PPARgamma; P37231; PPARgamma LBD-SRC-2 recruitment, biochemical; 200,000 tested, 0.34% active; activation, % at 8 µM; in the data active = activation above about 22%;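 note: 0% = vehicle and 100% = reference agonist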
PPARg SRC-3 ag = agonists of human PPARgamma SRC-3 coactivator recruitment | P37231 | activation, % at 8 µM | 200,000 tested, 0.26% active | biochemical PPARgamma/SRC-3 coactivator recruitment assay; in the data active = activation above about 23%;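 note: 0% = DMSO and 100% = reference agonist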
SRC3 TRFRET art = flags TR-FRET format artefacts in PPARgamma SRC-3 recruitment agonist screen; TR-FRET artefact counter-screen, PPARgamma/SRC-3 format; hits give high values; TR-FRET ratio at 8 µM; 99,000 tested, 0.39% active
PPARg SRC2 conf = confirmation of agonists of SRC-2 recruitment by human PPARgamma | shares compounds with PPARg SRC-3 ag | biochemical SRC-2 recruitment by PPARgamma | activation, % at 8 µM | 790 tested, 52% active; in the data active = activation above about 22%;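 note: 0% = vehicle alone and 100% = reference agonist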
PPARg SRC1 ag = human PPARgamma SRC-1 recruitment agonism, confirmation; shares compounds with PPARg SRC-3 ag; PPARgamma–SRC-1 coactivator recruitment biochemical assay; activation, % at 8 µM; 790 tested, 43% active; in the data active = activation above about 20%;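 note: 0% = vehicle wells and 100% = reference agonist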
PPARg SRC3 ag = confirmation of agonists of SRC-3 recruitment by human PPARgamma; shares compounds with PPARg SRC-3 ag; biochemical PPARgamma-SRC-3 coactivator recruitment, agonist mode; activation, % at 8 µM; 790 tested, 29% active; AID 1301; in the data active = activation above about 24%;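 note: 0% = vehicle wells and 100% = reference agonist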
The depositor's hits bear a star; nt = no result shown. An excerpt weighted towards active compounds, which were near 0.9% of everything screened. Cut-off read from the data, not from the text of the source, unless noted: active = TR-FRET ratio above about 2000; inactive = the rest.

SMILES	SRC1 TRFRET art	SRC2 TRFRET art	PPARg SRC-1 ag	PPARg SRC-2 ag	PPARg SRC-3 ag	SRC3 TRFRET art	PPARg SRC2 conf	PPARg SRC1 ag	PPARg SRC3 ag
O=C(Nc1ccc2c(c1)OCCO2)c1cc2sccc2n1Cc1ccc(F)cc1	nt	1828	7	14	12	nt	nt	nt	nt
Oc1ccc(N=Cc2cc(Br)c(N3CCOCC3)o2)cc1	1576	1652	-6	0	6	1705	nt	nt	nt
CCOc1cc(C2C(C#N)=C(N)SC(N)=C2C#N)ccc1OCCN1CCOCC1	nt	2438*	30*	36*	46*	nt	-2	0	1
CCCCn1c(SCC(=O)Nc2cc(C)on2)nc2ccccc2c1=O	nt	1385	22*	-6	13	nt	6	5	4
Cc1cccc(OCC(=O)Nc2nnc(-c3ccco3)s2)c1	2686*	2106*	28*	28*	20	2164*	36*	28*	22
CCOC(=O)c1sc2nc(CC(=O)OC)nc(NCc3ccco3)c2c1C	nt	1592	0	6	-4	nt	nt	nt	nt
Cc1ccc(N2CSC3=C(C#N)C(c4cccs4)CC(=O)N3C2)cc1 (stereo not given)	nt	2106*	13	29*	19	nt	4	0	2
O=C(Nc1nnc(-c2ccco2)s1)C1CCN(S(=O)(=O)c2ccc(Cl)cc2)CC1	nt	1816	34*	20	36*	nt	24*	20	14
O=C(COC(=O)c1cccs1)NCC1CCCCC1	1895	1688	2	-4	3	1678	nt	nt	nt
CCCCCCCC(=O)N/N=C/c1cccnc1	nt	1642	20*	6	9	nt	5	3	6
Cc1ccc(-c2n[nH]c(=S)n2-c2ccccc2)cc1	nt	1648	10	5	18	nt	nt	nt	nt
Cc1cc(NC(=O)CSc2nc3cc(Cl)ccc3s2)no1	nt	1623	0	3	19	nt	nt	nt	nt
COc1ccc(C2=NN(C(=O)CSc3nc4ccccc4s3)C(c3ccc(OC)cc3)C2)cc1 (stereo not given)	1938	1438	7	-6	-2	1447	nt	nt	nt
CCn1c(=O)cc(SCC(=O)NCCCN2CCN(c3ccc(F)cc3)CC2)c2ccccc21	nt	3656*	87*	81*	101*	nt	38*	23*	25*
CCOC(=O)N1CCC(NC(=O)CSc2cc(=O)n(C)c3ccccc23)CC1	nt	2545*	47*	49*	48*	nt	40*	26*	25*
CN(C(=S)NC(=O)c1ccc(Br)o1)c1ccccc1	2077	1552	8	5	-1	1456	nt	nt	nt
Nc1ccccc1-c1n[nH]c(=S)s1	3590*	3141*	54*	54*	43*	3076*	40*	31*	25*
N/C(=N\OC(=O)COc1ccc(Br)cc1)c1cccnc1	1675	1617	8	-1	3	1430	nt	nt	nt
CCN1CCC(CNCc2cn(-c3ccc(OC)cc3)nc2-c2ccccc2Cl)C1 (stereo not given)	1465	1412	4	-1	-4	1491	nt	nt	nt
Cn1c(=Nc2ccc(N3CCOCC3)cc2)ccc2ccccc21	nt	1413	-3	-5	-6	nt	nt	nt	nt
Cc1onc(-c2ccccc2Cl)c1C(=O)Nc1nnc(-c2ccc(Cl)cc2Cl)s1	nt	1847	23*	18	15	nt	31*	23*	20
COc1cccc(C2C(C(=O)c3cc4ccccc4o3)=C(O)C(=O)N2c2cc(C)on2)c1OC (stereo not given)	nt	2593*	50*	45*	69*	nt	36*	28*	25*
O=C(Cc1ccc(Cl)cc1)Nc1ccc2oc(-c3ccncc3)nc2c1	nt	1678	6	9	1	nt	nt	nt	nt
O=C(CSc1nnc(-c2ccccc2Br)o1)N1CCc2ccccc2C1	1630	1609	5	4	4	1688	nt	nt	nt
CC(=O)c1sc(NC(=O)CCCOc2ccc(Cl)cc2)nc1C	2292	2055*	22*	27*	20	2343*	19	16	12
SMILES	SRC1 TRFRET art	SRC2 TRFRET art	PPARg SRC-1 ag	PPARg SRC-2 ag	PPARg SRC-3 ag	SRC3 TRFRET art	PPARg SRC2 conf	PPARg SRC1 ag	PPARg SRC3 ag
COc1ccc(-c2noc(=O)n2CC(=O)N2CCC(Cc3ccccc3)CC2)cc1	1811	1533	-4	-1	3	1622	nt	nt	nt
CCOC(=O)CSc1cc(=O)n(CC)c2ccccc12	nt	2136*	28*	36*	32*	nt	27*	17	19
S=C(c1cn(CCOc2ccccc2)c2ccccc12)N1CCCC1	nt	1705	-1	1	7	nt	nt	nt	nt
COc1cc(/C=C/C(=O)OCC(=O)N2CCc3ccccc3C2)ccc1O	1524	1598	-3	-4	6	1683	nt	nt	nt
CCn1c(=O)cc(SCC(=O)NCCN2CCN(Cc3ccccc3)CC2)c2ccccc21	nt	3069*	49*	63*	70*	nt	29*	16	18
COc1ccc(OC)c(NC(=O)CSc2nnc(-c3cccnc3)s2)c1	1752	1585	4	10	6	1442	nt	nt	nt
O=C(CCNC(=O)c1ccc([N+](=O)[O-])cc1)Nc1ccc(N2CCOCC2)cc1N1CCOCC1	2042	1732	4	5	-3	1672	nt	nt	nt
CC(=O)Oc1cc2cccc(OC(C)=O)c(=O)c2c(OC(C)=O)c1OC(C)=O	1973	1830	11	17	10	1773	8	7	4
O=S1(=O)C[C@H]2NC(=S)N(c3ccccc3)[C@H]2C1	1699	1640	1	3	0	1497	nt	nt	nt
CN1/C(=C\C=N\O)C(C)(C)c2ccccc21	1991	1498	-3	1	-1	1499	nt	nt	nt
CCOC(=O)c1c(C)[nH]sc1=S	nt	2727*	40*	58*	70*	nt	33*	21*	25*
O=C(O)c1c(-n2cccc2)sc2c1CCCC2	1899	1442	-2	5	0	1694	nt	nt	nt
Cc1ccc(NC(=O)c2ccccc2NS(=O)(=O)c2ccc(Cl)s2)cc1S(=O)(=O)N1CCOCC1	1561	1448	-8	-2	-1	1750	nt	nt	nt
N#Cc1c(-c2ccco2)nc(SCc2ccc(F)cc2)[nH]c1=O	nt	2187*	20*	45*	39*	nt	24*	15	16
CCCC(=O)Nc1c2c(nc3ccccc13)N(c1ccccc1)CC2	2803*	3204*	46*	61*	46*	2855*	41*	25*	26*
COc1ccc2cc(C(=O)C3CCCN(C(=O)c4cc5nc(C)cc(C)n5n4)C3)ccc2c1 (stereo not given)	1924	1706	4	0	-3	1684	nt	nt	nt
COc1cc2c(cc1NC(=O)CSc1nnc(Cc3cccs3)n1C)oc1ccccc12	nt	1490	5	2	-11	nt	nt	nt	nt
COc1cc(C2C(C(C)=O)=C(O)C(=O)N2CCc2c[nH]c3ccccc23)ccc1O (stereo not given)	nt	1653	19*	5	9	nt	0	0	3
Cc1cccc(N2C(=O)CC(Sc3nc(C)cc(C)n3)C2=O)c1 (stereo not given)	nt	1638	-5	6	2	nt	nt	nt	nt
O=C(NNC(=O)C1[C@H]2CCCC[C@@H]12)NC1CCCCC1 (stereo not given in full)	1952	1463	0	-3	-1	1531	nt	nt	nt
Cc1onc(-c2c(F)cccc2Cl)c1C(=O)Nc1nnc(-c2ccccc2)s1	nt	1659	16	8	26*	nt	26*	25*	17
